GALC G270D up: galactocerebrosidase G270D activity enhancement, cell-based; 145M-Twi-hGALC-G270D cells, HMU-beta-Gal fluorescence, 48 h; P54803; 45,000 compounds, 0.1% hits; AID 1159614; Potency, µM (highest dose often 57.5 µM), actives largely listed as activators; further: 0% is about no effect; nearly all actives have a fitted effect of over 65% in size
Target sequence (P54803 whole entry G286D): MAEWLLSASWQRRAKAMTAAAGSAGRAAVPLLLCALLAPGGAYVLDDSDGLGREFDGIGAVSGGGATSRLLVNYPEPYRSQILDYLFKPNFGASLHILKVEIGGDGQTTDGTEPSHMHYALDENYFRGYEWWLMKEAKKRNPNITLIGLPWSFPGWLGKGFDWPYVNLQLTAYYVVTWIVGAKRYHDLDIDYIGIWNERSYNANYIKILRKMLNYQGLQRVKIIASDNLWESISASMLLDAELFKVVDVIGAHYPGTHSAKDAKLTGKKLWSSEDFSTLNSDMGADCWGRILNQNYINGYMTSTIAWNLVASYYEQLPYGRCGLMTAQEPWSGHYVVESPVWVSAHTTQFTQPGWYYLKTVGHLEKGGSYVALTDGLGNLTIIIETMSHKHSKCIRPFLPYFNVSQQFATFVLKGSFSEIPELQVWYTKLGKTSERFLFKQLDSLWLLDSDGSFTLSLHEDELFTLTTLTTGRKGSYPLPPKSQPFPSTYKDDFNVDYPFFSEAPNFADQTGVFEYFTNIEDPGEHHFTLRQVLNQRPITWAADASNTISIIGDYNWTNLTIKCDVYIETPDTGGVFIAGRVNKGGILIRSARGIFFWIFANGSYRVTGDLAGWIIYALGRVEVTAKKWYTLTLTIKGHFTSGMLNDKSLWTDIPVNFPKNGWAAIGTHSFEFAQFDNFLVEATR
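qHTS, 1536-well; 145M-Twi-hGALC-G270D cells (WT line also made) in DMEM/F12 + 10% FBS; compound incubation on live cells; HMU-β-gal 0.1 mM final, pH 5.2, NaTC; carbonate stop; fluorescence increase = enhanced residual activity.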
PMP22 txn prim: modulators of PMP22 gene transcription in S16 Schwann cells; S16 Pmp22-F2sN Schwann cells, FLuc/NLuc coincidence luminescence, 24 h; Potency, µM (titrated, usually from 57.5 µM), for the others: at the top dose activity change, negative = inhibition, hits mostly inhibitors; 43,000 compounds, 2% hits; AID 1508649; active means clear falling dose curves in both reporters; inconclusive means both reporters move, but less clearly or upward; inactive means either reporter flat; the % is the NLuc reporter signal; further: on the % scale 0 is the no-effect control and ±100 the full control effect
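Reporter cells (S16 Pmp22-F2sN, 500–1,000 per well) exposed to compounds for 24 h, 37C, 5% CO2; lysis with FLuc read after 10 min, then Stop&Glo and NLuc read after 10 min.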
SKOV3 invasion: inhibitors of ovarian cancer cell adhesion and invasion in omental model; AID 1963576; Potency, µM (top dose mostly 45.8 µM), inactives show at the highest dose activity change, negative = inhibition, hits mostly inhibitors; 46,000 compounds, 0.1% hits; SKOV3ip1-GFP adhesion/invasion on 3D omental model, fluorescence;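 further: plate controls were DMSO wells for no effect and tomatine positive control wells for full effect; nearly all actives have a fitted effect of over 65% in size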
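Adhesion/invasion was scored as fixed GFP-labeled SKOV3ip1 cell counts (488/509 nm), normalized to DMSO and tomatine controls. Cancer cells in serum-free medium, with four compound doses (0.36-46 umol/L), sat 2 hr at RT then 16 hr at 37 C on a 48 hr fibroblast/mesothelial/ECM culture.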
mTORC1 inh: reduces mTORC1 signaling in Tsc2 and p53 null MEF cells; Tsc2-/- p53-/- MEF, phospho-rpS6 immunofluorescence/PI, 24 h; 44,000 compounds, 0.78% hits; Potency, µM (titrated, usually from 38.3 µM), for inactives: at the highest dose activity change, negative = inhibition, hits mostly inhibitors;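 further: plate controls were DMSO for no effect and rapamycin for full effect; nearly all actives have a fitted effect of over 50% in size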
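Readout is phospho-S6 Alexa 488 signal normalized to PI per well, reported as % active cells with thresholds set from rapamycin (7.5 nM) and DMSO controls. Cells: Tsc2-/-, p53-/- MEFs, 24 hrs compound at 37 C; PI cell number serves as viability.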
S16 viability: toxic to S16 Pmp22-F2sN Schwann cells. Potency, µM (top dose mostly 57.5 µM), without a hit: at the top dose activity change, negative = cytotoxicity, actives largely listed as cytotoxic. S16 Pmp22-F2sN Schwann cells (luciferase reporters placed in the Pmp22 gene) viability, CellTiter-Glo, 24 h. 43,000 compounds, 0.48% hits. AID 1508642; further: on the % scale 0 is the no-effect control and ±100 the full control effect; nearly all actives have a fitted effect of over 65% in size
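CellTiter-Glo counter-screen, qHTS, 1536-well. Cells: S16(c9) Pmp22-F2sN, 500-1,000/well in DMEM + 10% FBS. Cpd 23 nL pin transfer, 24 h, 37C/5% CO2. Read: luminescence, CCD imager.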
* hit, by the source's call; i = inactive; ? = inconclusive; / = not tested or not shown; [ ] = remark or other dose. Shown are actives, neighbours in structure and some others; about 2.6% of the full set was active somewhere. Unless noted, the call rests on the fitted dose curve; in most records, active means well fitted curve in the direction sought with a large enough effect; inconclusive means small, poorly fitted or top-dose-only effect, or another doubt; inactive means no such curve, though single readings can be large; an effect the other way counts as inactive or inconclusive. Potency means the concentration at half of the fitted maximal effect.

SMILES	GALC G270D up	PMP22 txn prim	SKOV3 invasion	mTORC1 inh	S16 viability
O=c1oc2c3c(ccc2c2ccccc12)OCN(Cc1ccc(Cl)cc1)C3	i	?	-10.4%	1.2%	1.6%
Cc1cc(C(=O)NOCCO)c(Nc2ccc(I)cc2F)n(C)c1=O	/	/	0.6%	/	/
CCOCCCn1c(=N)c(C(=O)NCc2ccco2)cc2c(=O)n3ccccc3nc21	22.4µM*	?	-17.3%	-1.8%	1.4%
CC(=O)c1c(C)oc2ccc(N(C(=O)c3ccncc3)S(=O)(=O)c3ccc(C)cc3C)cc12	i	?	i	-6.7%	-26.1%
C=C1C(=O)[C@@]23C(CC[C@@H]1[C@H]2O)[C@@]12CO[C@]3(O)[C@@H](O)[C@@H]1C(C)(C)CC[C@@H]2O (some centres undefined)	/	/	18.7µM*	/	/
Cc1nc(C2CCCCC2)c(-c2ccc(S(N)(=O)=O)c(F)c2)o1	i	/	/	/	/
O=C(Cn1c(-c2cccs2)cc2ccccc21)NCCCN1CCN(c2ccccc2F)CC1	i	?	?	-3.7%	?
COc1ccc(Cn2c(SCC(=O)NCc3ccccc3)nc3ccccc32)cc1	i	?	-7.2%	6.7%	?
CC1CCN(c2cc(N3CCN(C)CC3)ccc2NC(=O)c2cc(C#N)c[nH]2)CC1	/	/	23.3%	/	/
CCOCc1cc(CN2CCN(c3ccccc3OC)CC2)c(O)c2ncccc12	i	?	i	?	3.16µM*
CC(C)S(=O)(=O)c1oc(-c2cccs2)nc1S(=O)(=O)c1ccc(F)cc1	i	1.68µM*	?	0.585µM*	3.16µM*
N#Cc1ccc(COC[C@H]2O[C@@H](n3c(NCc4ccc(Cl)c(Cl)c4)nc4c(N)ncnc43)[C@@H](O)[C@@H]2O)cc1	/	/	-19.8%	/	/
Nc1nccc(Oc2ccc(NC(=O)c3c[nH]cc(-c4ccc(F)cc4)c3=O)cc2F)c1Cl	/	/	-14.3%	/	/
CCCOCc1cc(CN2CCN(c3ccccc3OC)CC2)c(O)c2ncccc12	i	5.77µM*	i	9.27µM*	10µM*
COc1ccc(OC)c(C2CC(=O)c3c([nH]c(C(=O)OCc4ccc(C)cc4)c3C)C2)c1 (centres undefined)	i	-15.6%	i	6.56µM*	?
COc1ccccc1N1CCN(Cc2cc(COC(C)C)c3cccnc3c2O)CC1	i	3.5µM*	?	5.85µM*	7.08µM*
Cc1cccc(OCc2ccc(-c3nc(C#N)c(NCCN(C)C)o3)o2)c1	i	?	-16.3%	5.21µM*	?
COC(=O)c1c(C)oc2ccc(N(C(=O)c3ccncc3)S(=O)(=O)c3ccc(OC)cc3)cc12	i	5.32µM*	-1.2%	?	?
CCC(=O)O[C@]1(C(=O)COC)[C@@H](C)C[C@H]2[C@@H]3CCC4=CC(=O)C=C[C@]4(C)C3(F)[C@@H](O)C[C@@]21C (some centres undefined)	i	/	/	/	/
COC(=O)c1ccccc1NC(=O)CSc1n[nH]c(C)n1	i	-1.6%	-3.1%	-2.7%	8.7%
CCn1cc(-c2ccnc3[nH]c(-c4cccc(CN(C)C)c4)cc23)c(-c2ccc(NC(=O)N(C)C)cc2)n1	/	/	1.4%	/	/
CC(C)c1cnn2c(NCc3ccccc3)cc(NCCCCCCN)nc12	/	/	-29.4%	/	/
COCCOc1ccc2c(c1)ncn2-c1ccc2cccc(N3CCC(N)CC3)c2n1	/	/	4.7%	/	/
CCN1CCN(CCCNC(=O)c2cc3c(s2)-c2c(C)cccc2OC3)CC1	i	?	-5.2%	?	25.1µM*
CC1(C)CCC(CN2CCN(c3ccc(C(=O)NS(=O)(=O)c4ccc(NCC5CCOCC5)c([N+](=O)[O-])c4)c(Oc4cnc5[nH]ccc5c4)c3)CC2)=C(c2ccc(Cl)cc2)C1	/	/	22.1%	/	/
SMILES	GALC G270D up	PMP22 txn prim	SKOV3 invasion	mTORC1 inh	S16 viability
COc1ccc(-c2noc(CSc3nnc(C)n3-c3ccc(C)cc3)n2)cc1	i	?	1.5%	-14.8%	?
CCOCCCn1c(=N)c(C(=O)NCC2CCCO2)cc2c(=O)n3cc(C)ccc3nc21 (centres undefined)	i	-43.2%	-8.5%	?	1.7%
OCc1ccccc1O	i	/	/	/	/
COc1ccc(-c2noc(CN3CCN(c4ccccc4OC)CC3)n2)cc1OC	i	-11.9%	i	-6.4%	?
Brc1ccc(Nc2c3c(nc4nncn24)CCC3)cc1	i	?	0.5%	5.85µM*	-25.4%
CCN1CCN(c2cc(C)c3cc(NC(=O)c4cc(OC)cc(OC)c4)ccc3n2)CC1	i	?	?	13.1µM*	?
COc1ccccc1NC(=O)c1sc2nc3c(cc2c1N)CCCCCC3	11.2µM*	-26.2%	-17.1%	-16.9%	11.8%
COc1ccccc1NC(=O)c1cnc(SCC(=O)N2CCOCC2)n(C)c1=O	i	10.7µM*	-13.9%	-8.1%	18.5%
CCSc1ncc(Cl)c(C(=O)Nc2nc3ccc(OC)cc3s2)n1	i	-10.9%	3.1%	3.7%	0.4%
N#Cc1nc(-c2ccc(COc3ccccc3)o2)oc1NCc1ccccc1	i	-5.2%	5.4%	-14.4%	1.9%
COc1ccc(-c2ccc3ncc4c(c3c2)n(-c2ccc(N3CCNCC3)c(C(F)(F)F)c2)c(=O)n4C)cn1	/	/	9.35µM*	/	/
COc1cc(C(=O)Nc2nc3c(s2)Cc2c(Br)ccc(OC)c2-3)cc(OC)c1OC	i	?	-0.2%	0.3%	25.1µM*
CCOc1cc(C(c2c(C)[nH]n(-c3ccccc3)c2=O)c2c(C)[nH]n(-c3ccccc3)c2=O)ccc1O	i	9.46µM*	?	6.8%	-3.3%
COc1c(OCCCN2CCOCC2)ccc2c3n(c(=NC(=O)c4cnc(N)nc4)nc12)CCN3	/	/	-4.0%[23.2 µM]	/	/
N#Cc1c(C(F)(F)F)cc(-c2cccs2)nc1SCC(=O)Nc1cccc(Br)c1	i	-1.1%	-0.4%	11.7µM*	1.4%
CCCN1C(=O)C(Cc2nc3ccccc3c(=O)n2CC)c2cc(Br)ccc21 (centres undefined)	i	?	i	14.7µM*	?
O=C1[C@H](Cc2ccc(O)cc2)N2C(=O)CCN(C(=O)NCc3ccccc3)[C@H]2CN1Cc1cccc2ccccc12	/	/	-28.8%	/	/
Cc1ccc2sc(N(CCCN(C)C)C(=O)c3ccco3)nc2c1C	i	?	i	11.7µM*	?
COC(=O)Cc1c(C)c2ccc3c(c2oc1=O)CN(Cc1ccc(Cl)cc1)CO3	25.1µM*	-8.1%	0.3%	-2.8%	-1.4%
CCN1CCN(c2cc(C)c3cc(NC(=O)/C=C/c4cccc(Cl)c4)ccc3n2)CC1	i	?	?	?	?

Bioassay records deposited in PubChem by National Center for Advancing Translational Sciences (NCATS).
